RBX1-CUL1 inh – inhibitors of human ROC1-CUL1 ubiquitin ligase activity; P62877+Q13616; in vitro K48 di-Ub FRET, acceptor:donor ratio, 45 min; inhibition, % at 10 µM; hit rate 0.6% among 140,000; AID 1347404; in the data active = inhibition above about 25%
A number is an active result; - = inactive. Shown is part of a subset that was picked to be rich in hits.

SMILES	RBX1-CUL1 inh
COc1cc(NCCCCCCCN)c2ncccc2c1	-
COc1cc(/C=C2\SC(=S)N(c3cccc(C(F)(F)F)c3)C2=O)ccc1OCC(=O)O	-
CC1(C)CC(=O)C(C2=NC3(CCCCC3)Cc3ccccc32)C(=O)C1	-
O=C(COC(=O)c1ccccc1C(=O)N(c1ccccc1)c1ccccc1)c1ccc(F)cc1	-
COc1ccc(-c2cc(-c3ccccc3)nc3sc(C(=O)Nc4ccc(C)cc4C)c(N)c23)cc1	-
O=C(Nc1ccc2oc(-c3cccnc3)nc2c1)c1ccc(-c2ccccc2)o1	-
CCOc1cc(C(c2c(C)[nH][nH]c2=O)c2c(C)[nH][nH]c2=O)cc(I)c1O	-
O=C(Oc1ccc(N2C(=O)CCC2=O)cc1)c1ccccc1	-
CC(=O)Sc1ccc(N2C(=O)CCC2=O)cc1	37
COc1ccc(/C=C2/N=C(c3ccco3)NC2=O)cc1	-
CC(C)(C)c1ccc(C(=O)Oc2ccc3c(-c4ccccc4C(=O)O)c4ccc(=O)cc-4oc3c2)cc1	33
COCCC1CCCCN1C(=O)c1cc(NC(=O)C2CCCCC2)cc2ncn(CCOC)c12 (stereo not given)	-
COc1ccc(-c2[nH]ncc2/C=N/NC(=O)c2ccc([N+](=O)[O-])cc2)c(OC)c1	-
Clc1ccc(CSc2nnc3sc4ccccc4n23)cc1	-
COC(=O)c1ccc(/C=C/C(=O)c2ccc3c(c2)OCCO3)cc1	-
CCc1ccc(CN2CC[C@@H](N3CCN(C)CC3)[C@H](O)C2)o1	-
C=CCOc1ccc(C2C(C(=O)OCC)=C(C)N=c3s/c(=C\c4cc(I)c(O)c(OC)c4)c(=O)n32)cc1 (stereo not given)	37.0
CC1=NN(c2ccccc2)C(=O)C1C(=O)c1ccc(Cl)cc1 (stereo not given)	-
CCc1nc(CN2CCC(N3CCC(C(=O)NC(C)C)CC3)CC2)c(C)[nH]1	-
Cc1[nH][nH]c(=O)c1C(c1c(C)[nH][nH]c1=O)c1cn(Cc2cccc3ccccc23)c2ccccc12	39
Cc1ccnc(-n2c(SCc3ccc(Cl)cc3)nc3sc(C)c(C)c3c2=O)c1	-
COC12C=CC(CC1)C1C(=O)c3c(OC(=O)OCc4ccccc4)ccc(O)c3C(=O)C12 (stereo not given)	27
C=CCN1C(=O)N=C(Cc2ccc(OC)c(C)c2)C1=O	-
CCOC(=O)c1ccc(N=C2S/C(=C/c3cc(OC)c(OC)c(OC)c3)C(=O)N2CC)cc1	-
O=C1CCC(C(=O)N2CCSCC2)CN1CC1CCCCC1 (stereo not given)	-
SMILES	RBX1-CUL1 inh
Nc1cccc(C(=O)OCC(=O)c2ccccc2)c1	-
CC#CCN1C(=O)NC(CCCc2ccccc2)(C2CCN(C(=O)c3cc(C4CC4)[nH]n3)CC2)C1=O (stereo not given)	-
O=C1NN(c2ccc(Cl)cc2)C(=O)/C1=C/c1ccc(Br)cc1	53
CCOC(=O)C1=C(C)N=c2s/c(=C/c3ccsc3)c(=O)n2C1c1ccc(OC)cc1 (stereo not given)	-
Cc1ccc(-c2ccccc2)n1-c1ccc(C(=O)O)cc1	-
CC1C(=NC(=O)CSc2nnc(Cc3ccccc3)o2)C(=O)N(c2ccccc2)N1C (stereo not given)	-
O=[N+]([O-])c1ccc(C2C3CC=CC3c3c4c(cc5ccccc35)C3C=CCC3CN42)cc1 (stereo not given)	-
CCCC1=NN(c2ccccc2)C2Oc3c(OC)cccc3C(c3cn(-c4ccccc4)nc3CCC)C12 (stereo not given)	56
CN1C(=O)/C(=C/c2ccc3c(c2)OCO3)SC1=Nc1ccc(C(=O)O)cc1	-
CN(CC1CCCN(CCc2ccc(Cl)cc2)C1)C(=O)c1ccc[n+]([O-])c1 (stereo not given)	-
CC(C)CN=C1C(=O)N(C)N=CC1Cl (stereo not given)	-
Nn1c(=S)[nH]nc(/C=C/c2ccco2)c1=O	96
CN(C)c1cc[n+](CC2=NC(=O)NC(=O)C2)cc1	-
CC(/C(N)=N/O)N1CC(c2ccccc2)CC1=O (stereo not given)	-
CC1=Nc2ccccc2C1=Cc1sc(=O)n(CC(=O)OC(C)C)c1O	-
CN(C(=O)c1ccnn1C)C1CCCN(CCc2ccccc2)C1 (stereo not given)	-
O=C(Oc1ccc(Cl)cc1)c1cc(=O)[nH]c2ccccc12	-
O=C(O)C1C2C=CC(C3CC23)C1C(=O)Nc1ccc2c(c1)CCC2 (stereo not given)	-
O=C(O)COc1ccc(Br)cc1C1C2=C(CCCC2=O)N=C2CCCC(=O)C21 (stereo not given)	-
CCOC(=O)C1=C(c2ccccc2)N=c2s/c(=C\c3ccc([N+](=O)[O-])o3)c(=O)n2C1c1cccc(OC)c1 (stereo not given)	-
CCOc1ccc(NC(=O)CN2CCN(C3CCCCC3)C(=O)C2=O)cc1	58
COc1ccc(/C=C2\N=C(c3ccccc3)OC2=O)cc1[N+](=O)[O-]	-
Cn1c(CN2CCCCC2)nc2ccccc21	-
O=C(O)C1=NN(c2ccccc2)C(=O)/C1=C\c1ccc(Cl)cc1Cl	40
Cc1cc(N/N=C/c2ccc(O)cc2O)nc(-c2cc(Br)cc(Br)c2O)n1	-
CCOC(=O)c1ccc(N2C(=O)C(CC(=O)Nc3ccc(F)cc3)N(NC(=O)c3cccc(F)c3)C2=S)cc1 (stereo not given)	-
Cc1ccc(C(=O)Nc2cccc(C)c2C)cc1	-
